# Most compounds without a hit are left out; they make up all but 2.3% or so of the library.
# B2AR ag – agonists of human beta-2 adrenergic receptor inducing internalization. P07550. Am2.2-beta2AR cells, FAP receptor internalization, flow cytometry. response, % (concentration not given with the values). hit rate 0.43% among 340,000. AID 504454;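 active = response above a set limit, near 3 SD of response in nonfluorescent compounds, cut at about 42% in these data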
# Granule exo inh – lytic granule exocytosis inhibition; inhibition, % at 10 µM; AID 651702; hit rate 0.66% among 360,000; TALL-104 LAMP-1 surface exposure, flow cytometry; cells stimulated with thapsigargin and PMA;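 active = inhibition above about 55%, limit read from the data; inconclusive = no clear call, values can overlap the other calls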
# NTR1 agonist – NTR1 (human) agonism. NTR1-U2OS beta-arrestin-GFP spot imaging, agonist mode. activation, % at 20 µM. hit rate 0.17% among 330,000. P30989;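 active = activation at or above 40% of the spot to cytoplasm intensity ratio, with at least 20 cells analyzed; inconclusive = wells under 20 cells, flagged as cytotoxic or low count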;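 also: 0% = DMSO without peptide and 100% = 100 nM NTR1 peptide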
# ABHD5 PLIN5 PPI – blocks binding of human ABHD5 to perilipin-5 | Split G. princeps luciferase complementation, luminescence, 4 h | inhibition, % at 4 µM | hit rate 0.78% among 360,000 | AID 602281;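 active = inhibition above the mean inhibition across every tested compound plus 3 SD, cut at about 22% in these data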;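 also: 0% = DMSO only wells and the 100% control is not disclosed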
# HTR2A ag – agonists of mouse serotonin 5-HT2A receptor (HTR2A); hit rate 0.66% among 360,000; activation, % at 7.6 µM; CHO-K1 mHTR2A beta-arrestin complementation, luminescence; percent of 30 µM serotonin response; P35363;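 active = activation above a run cutoff, the mean activation of all tested compounds plus 3 SD, cut at about 14% in these data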;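 also: 0% = plate median of compound wells and 100% = 30 µM serotonin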
# Target sequence (P35363 whole entry, looked up): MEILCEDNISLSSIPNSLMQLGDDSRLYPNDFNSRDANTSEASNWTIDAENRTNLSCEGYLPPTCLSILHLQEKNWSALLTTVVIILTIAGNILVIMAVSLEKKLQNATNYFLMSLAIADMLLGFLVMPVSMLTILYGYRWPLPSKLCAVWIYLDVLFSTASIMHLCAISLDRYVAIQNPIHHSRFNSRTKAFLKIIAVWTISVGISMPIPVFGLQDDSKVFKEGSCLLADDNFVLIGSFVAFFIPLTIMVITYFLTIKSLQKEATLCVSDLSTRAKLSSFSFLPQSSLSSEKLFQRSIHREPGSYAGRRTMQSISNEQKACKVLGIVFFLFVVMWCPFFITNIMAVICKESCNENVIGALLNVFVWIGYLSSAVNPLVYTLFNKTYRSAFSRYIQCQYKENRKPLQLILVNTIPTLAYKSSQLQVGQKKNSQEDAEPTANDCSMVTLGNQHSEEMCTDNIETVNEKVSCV
# * = called active by the depositor; ? = inconclusive; . = no result shown.
SMILES,B2AR ag,Granule exo inh,NTR1 agonist,ABHD5 PLIN5 PPI,HTR2A ag
CC(C)NC(=O)N(C)C[C@H]1Oc2ccc(NC(=O)NC3CCCCC3)cc2C(=O)N([C@H](C)CO)C[C@@H]1C,2,-4,0,-6,-2
COC1(OC)C=CC(=O)C=C1NC(=O)c1ccccc1OC(C)=O,6,-4,2,23*,-11
O=C(CCc1nnc2ccc(NCc3ccco3)nn12)N1CCN(c2ccccc2)CC1,8,2,0,18,7
Cc1c(C)n(C)c2ccc(C(=O)NCCc3ccco3)cc12,-1,-10,1,12,1
CN(c1ccccc1)S(=O)(=O)c1cccc(NS(=O)(=O)c2cccc(C(=O)O)c2)c1,2,10,0,22*,1
Fc1ccc(C[n+]2csc3ccccc32)cc1,6,33,1,54*,6
COc1ccc(-c2c([C@H]3[C@H]4C=CC[C@@H](C)[C@@H]4C(=O)N3Cc3ccccc3)ccc3ccccc23)cc1OC,14,-1,2,7,1
CC1(C(=O)NS(=O)(=O)c2cccc(F)c2)CCN1C(=O)CCC1CCCC1 (stereo not drawn),.,4,.,-6,1
CCN1CCN(CCNC(=O)c2ccc(/C=C3\Sc4ccccc4N(Cc4ccccc4F)C3=O)cc2)CC1,55*,72*,37,17,-13
CN(C)CCCN(C(=O)COc1ccc(Cl)cc1)c1nc2c(F)cccc2s1,-9,-3,-1,2,-1
O=C1CCC/C(=N/NC(=O)C2CCN(S(=O)(=O)c3cccs3)CC2)C1,5,-3,0,-4,-2
COc1cccc(C2Oc3ccccc3C3CC(c4cccs4)=NN32)c1 (stereo not drawn),16,-1,-2,22*,-6
COc1ccc(C(c2c(O)ccc3ccccc23)N2CCOCC2)c(OC)c1 (stereo not drawn),18,-6,11,96*,-4
CCC(=O)Nc1sc2c(c1C#N)CC(C)(CC)OC2 (stereo not drawn),-6,-1,1,-4,3
COc1ccc(/C=N/NC(=O)c2cc3cc(OC)c(OC)cc3[nH]2)cc1,0,-8,1,14,-1
COC(=O)c1c(C(=O)OC)c(-c2ccc(Cl)cc2)n2c1CS(=O)(=O)C2,0,0,0,3,0
Cc1ccc(-c2noc(CSc3nnc(Cc4cccs4)n3-c3ccccc3)n2)cc1,0,-1,10,1,21*
Cc1nn(C(=O)c2ccco2)c(C)c1Sc1ccc(Cl)cc1,-10,0,-1,-2,2
CC(=O)c1ccc2noc(-c3cccc(F)c3)c2c1,10,-2,2,22*,11
CCOC(=O)C[C@H]1c2ccccc2S(=O)(=O)N1c1cccc(OC)c1,-3,-11,2,-2,-3
O=C(OCC1COC(c2ccccc2)(c2ccccc2)O1)c1ccccc1 (stereo not drawn),0,1,.,1,-2
COc1ccc2c(c1)-c1c(sn(-c3ccc(OC)c(OC)c3)c1=S)C(C)(C)N2,5,66*,7,-8,-5
COc1ccc(C(=O)Nc2ccc(N3CCN(C)CC3)cc2)cc1OC,11,0,-1,3,6
O=S(=O)(c1cnc(Cl)c(Br)c1)N1CCc2ccccc21,56*,0,2,-2,0
CC(C)c1cc(C(=O)N2CCCC(Nc3ccc(F)c(F)c3)C2)nc(N)n1 (stereo not drawn),-3,-2,3,2,13
SMILES,B2AR ag,Granule exo inh,NTR1 agonist,ABHD5 PLIN5 PPI,HTR2A ag
COc1ccc2ccc(O)c(CN(C)CC(=O)Nc3ccccc3C(F)(F)F)c2c1,9,6,3,22*,-1
CN(c1ccccc1)S(=O)(=O)c1cccc(C(=O)NC2CCCCC2)c1,0,-1,1,0,-4
CCO[C@@H]1OC(C(=O)N2CCOCC2)=C[C@H](c2ccc(Br)cc2)[C@H]1CCCO,-5,18,-3,1,18*
O=C(O)c1ccc(N2Cc3ccccc3C2)cc1O,-1,-2,0,3,2
N/C(=N\OC(=O)CC(c1ccccc1)c1ccccc1)c1cccnc1,11,2,1,5,-15
Cc1ccc(OCC(=O)NNC(=O)C2CCN(c3nccc(C)n3)CC2)cc1,105*,-2,-1,9,0
Cc1ccc(NC(=O)CSc2nc(-c3ccco3)nc3cc(=O)[nH]n23)c(Cl)c1,8,-2,0,3,8
Cc1ccc2cc(CCNS(=O)(=O)c3ccc(Br)cc3)c(=O)[nH]c2c1C,55*,4,1,4,0
NC(=O)Cn1c(=O)n(CCCC(=O)NC2CCN(Cc3ccccc3)CC2)c(=O)c2ccccc21,-9,-1,-1,-14,-3
COC(=O)c1cc(=O)n(Cc2ccc(OC)c(OC)c2)c(=Nc2ccc(F)cc2)s1,72*,2,28,3,0
O=C1C2C3C=CC(CO)(O3)C2C(=O)N1c1ccccc1-c1ccccc1 (stereo not drawn),55*,64*,11,45*,-2
CCN(CC(=O)Nc1ccc(NC(C)=O)cc1)C(=O)CCCSc1nc2ccccc2[nH]1,-2,0,-1,17,0
O=C1c2cccc3c([N+](=O)[O-])ccc(c23)C(=O)N1c1nccs1,3,85*,-3,11,0
O=C(NC1CCCCC1)c1ccc(-c2ccccc2F)o1,4,5,1,23*,-2
CCOc1ccc2[nH]c(C(=O)N/N=C/c3ccc(OC)cc3)cc2c1,52*,28,7,-6,5
CN[C@@H]1[C@H](O)[C@H](NC)[C@H]2O[C@@]3(O)C(=O)C[C@@H](C)O[C@H]3O[C@@H]2[C@H]1O,-3,-12,0,-2,16*
CSc1nnc2c3cc(F)ccc3n(Cc3ccccc3)c2n1,-5,-1,5,7,-2
COc1ccc(C(=O)N=C2SC3CS(=O)(=O)CC3N2c2ccc(N(C)C)cc2)cc1OC (stereo not drawn),54*,-8,-1,-9,1
COc1ccc(/C=C/C(=O)c2ccc([N+](=O)[O-])o2)cc1,59*,26,19,18,-1
C(=N\NC1=Nc2cccc3cccc1c23)/c1ccccc1,-18,2,3,0,-2
COc1cc2c(OC(C)=O)c3c(c(-c4ccc5c(c4)OCO5)c2cc1OC)C(=O)OC3,59*,1,11,-4,11
O=C(CC(Nc1ccc(Cl)cc1)C(=O)O)c1ccccc1 (stereo not drawn),12,1,-1,22*,-3
CCCCNC(=O)C1=C(N)C(C(=O)Nc2ccc(C)c(S(=O)(=O)N3CCCCC3)c2)SC1=Nc1ccc(C)cc1C (stereo not drawn),5,-1,31,24*,5
O=C(/C=C/c1ccc2c(c1)OCO2)NCCSCc1cccc(Cl)c1,44*,2,2,4,-6
O=C(CCCc1cccs1)Nc1nc(-c2ccc(F)cc2)cs1,3,1,2,-9,-1
C=C(CN(C)C)C(=O)c1ccc(C)cc1C,29,9,.,60*,-9

# Compound activity: PubChem, several laboratories
